Source: ChEMBL document CHEMBL4513216, “Probing the Open Global Health Chemical Diversity Library for Multistage-Active Starting Points for Next-Generation Antimalarials” (ACS Infect Dis, 2020)
Screen size: about 69,000 compounds; about 8,600 (12%) showed an effect of 50% or more. This is one part of a sample in which strong results are shown more often than they occur.

Each compound was assayed on Plasmodium berghei (assay: Screen against P. berghei liver stage (PbLuc), transformed with Luciferase, at 10uM). Conditions: tested at 10 uM.
Assay type: functional, HepG2

Compound	INHIBITION
CCO[C@@H]1C[C@H]2CN(Cc3ccc(C)o3)CCN2C1	-37.9%
Cc1cc(-c2cnc(NC3CC3)nc2-c2ccc(C)o2)on1	39.2%
COCCCN(Cc1cnc(N2CCCC2)nc1)C1CCN(C)CC1	10.3%
CC(Nc1cccc(CN2CCOC2=O)c1)C(=O)NC(=O)NC(C)(C)C (centres undefined)	3.75%
Cc1ccc(CN(C)Cc2nc3ccc(F)cc3[nH]2)cn1	44.2%
CC(c1ccccc1)N(C)C(=O)CN1CCCc2cc(F)cc(F)c21 (centres undefined)	76.1%
O=C(c1cccnc1)N1CCCC2(COCCN(c3ccccc3)C2)C1 (centres undefined)	29.7%
CS(=O)(=O)NC1CCCN(C(=O)NCc2cccc(F)c2)C1 (centres undefined)	29.4%
CC(=O)N1CCN(c2ccc(Cl)nn2)C(=O)C1	40.8%
CCC[C@H]1CN(CCS(C)(=O)=O)C[C@@H]1NC(=O)c1ccccc1F	-30.2%
O=c1cc2c(nn1CN1CCC(c3ccccc3)CC1)CCC2	33.6%
CC1CN(C(=O)Nc2cc(C(F)(F)F)c[nH]c2=O)CCO1 (centres undefined)	-4.12%
CC(C)n1cc(CN(Cc2ccsc2)CC2CCCO2)cn1 (centres undefined)	12.9%
CCn1cc(S(=O)(=O)NCC(c2ccccc2)N2CCOCC2)c(C)n1 (centres undefined)	8.335%
C1CC(NCC2CC2)CN(Cc2noc(C3CC3)n2)C1 (centres undefined)	19.5%
CN1CC(=O)N(c2cnn(C)c2)CC12CCN(Cc1cccs1)C2 (centres undefined)	7.31%
COCC(=O)N1CCC2(CCN(Cc3ccccn3)CC2)CC1	56.9%
O=C(CCNc1ccccc1)NC1CCN(C(=O)C2CCCCC2)CC1	27.6%
Cn1nc2c(cc1=O)CN(c1nc3ccccc3s1)CC2	-80.7%
CCCn1ncc(CN(CCN(C)C)Cc2ccsc2)c1C	57.5%
Cc1noc(C)c1CC(=O)Nc1ccn(CC(N)=O)n1	37.6%
Cn1cc(CNC2CCc3c(ccc(=O)n3Cc3cccnc3)C2)cn1 (centres undefined)	55.7%
CN1CC2(CCN(CCCOCc3ccccc3)CC2)OC1=O	42.8%
CC(C)c1noc(CCCC(=O)Nc2cccc(F)c2)n1	27%
CCC1CN(CCCNS(C)(=O)=O)c2ccccc2O1 (centres undefined)	50.1%
CCNC(=O)N(C)CCCc1n[nH]c(N)c1C#N	40.9%
COCCN1CCC(Cc2cnc(-c3ccccc3C(=O)O)cn2)CC1	53%
CN(CC1(CO)CCCC1)c1nc2c(c(=O)[nH]1)Cc1ccccc1OC2	71.2%
CCN1CC(CN(C)Cc2nc(-c3cccc(Cl)c3)oc2C)CC1=O (centres undefined)	29.8%
